Data as given in the supplement of paper PMC10849652.
The full data set covers some 8,800 targets. This sample favours those with a hit. About 0.5% of all pairs of compound and target were hits. A number with no mark means an inactive call.

Columns and labels:
Test in all cases: log2 fold change, soluble protein after heating vs DMSO (PISA); higher = thermal stabilisation; K562 lysate, 10 uM; active = over 0.2 and 3.5 SD of the protein, either way, in both replicates (recomputed)
alvocidib = compound: CN1CC[C@H](c2c(O)cc(O)c3c(=O)cc(-c4ccccc4Cl)oc23)[C@H](O)C1 [alvocidib]
Procedure, shortened: (§1)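 Following dounce homogenisation of K562 pellets in PBS pH 7.4 with 1 mM MgCl2, crude extract at 1 mg/mL protein was incubated for 30 min with 10 μM compound. Aliquots were then heated for 3 min over 48°C-58°C and pooled, NP-40 was added to 0.5% at 4°C, and soluble protein was recovered as the supernatant at 21,000xg for 90 min. Channel-sum-equalised TMTpro 16plex LC-MS/MS quantified this protein. Each value, from duplicates, is a log-two fold change in thermal stability relative to solvent controls.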

Tubastatin A = compound: CN1CCc2c(c3ccccc3n2Cc2ccc(C(=O)NO)cc2)C1 [Tubastatin A]
Procedure, shortened: as §1

[1] = compound: CNC(=O)C1=CC=CC=C1NC2=NC(=NC=C2Cl)NC3=C(C=C(C=C3)N4CCOCC4)OC
Procedure, shortened: as §1

[2] = compound: CNc1nc(-c2ccc3c(N)n[nH]c3c2)cc(N2C[C@@H](C(=O)NC3CCCCC3)CC[C@H]2C)n1
Procedure, shortened: as §1

alisertib = compound: COc1cc(Nc2ncc3c(n2)-c2ccc(Cl)cc2C(c2c(F)cccc2OC)=NC3)ccc1C(=O)O [alisertib]
Procedure, shortened: as §1

[3] = compound: COc1cc2nc(-c3cc(F)ccc3O)nc(N[C@@H]3CNC[C@H]3C(C)(C)O)c2cc1OC
Procedure, shortened: as §1

gefitinib = compound: COc1cc2ncnc(Nc3ccc(F)c(Cl)c3)c2cc1OCCCN1CCOCC1 [gefitinib]
Procedure, shortened: as §1

lapatinib = compound: CS(=O)(=O)CCNCc1ccc(-c2ccc3ncnc(Nc4ccc(OCc5cccc(F)c5)c(Cl)c4)c3c2)o1 [lapatinib]
Procedure, shortened: as §1

pictilisib = compound: CS(=O)(=O)N1CCN(Cc2cc3nc(-c4cccc5[nH]ncc45)nc(N4CCOCC4)c3s2)CC1 [pictilisib]
Procedure, shortened: as §1

crizotinib = compound: C[C@@H](Oc1cc(-c2cnn(C3CCNCC3)c2)cnc1N)c1c(Cl)ccc(F)c1Cl [crizotinib]
Procedure, shortened: as §1

[4] = compound: C[C@H](C1=CC=C(C=C1)C(=O)NC2=C3C=CNC3=NC=C2)N
Procedure, shortened: as §1

duvelisib = compound: C[C@H](Nc1ncnc2nc[nH]c12)c1cc2cccc(Cl)c2c(=O)n1-c1ccccc1 [duvelisib]
Procedure, shortened: as §1

gandotinib = compound: Cc1cc(Nc2cc(CN3CCOCC3)c3nc(C)c(Cc4ccc(Cl)cc4F)n3n2)n[nH]1 [gandotinib]
Procedure, shortened: as §1

doramapimod = compound: Cc1ccc(-n2nc(C(C)(C)C)cc2NC(=O)Nc2ccc(OCCN3CCOCC3)c3ccccc23)cc1 [doramapimod]
Procedure, shortened: as §1

bafetinib = compound: Cc1ccc(NC(=O)c2ccc(CN3CC[C@H](N(C)C)C3)c(C(F)(F)F)c2)cc1Nc1nccc(-c2cncnc2)n1 [bafetinib]
Procedure, shortened: as §1

[5] = compound: Cc1cccc(CC(=O)N2CCc3c2ccc(-c2cn(C)c4ncnc(N)c24)c3F)n1
Procedure, shortened: as §1

encorafenib = compound: COC(=O)N[C@@H](C)CNc1nccc(-c2cn(C(C)C)nc2-c2cc(Cl)cc(NS(C)(=O)=O)c2F)n1 [encorafenib]
Procedure, shortened: as §1

[6] = compound: COC(=O)[C@H](CCSC)NC(=O)C1=C(C=C(C=C1)NC[C@H](CS)N)C2=CC=CC=C2
Procedure, shortened: as §1

tozasertib = compound: Cc1cc(Nc2cc(N3CCN(C)CC3)nc(Sc3ccc(NC(=O)C4CC4)cc3)n2)n[nH]1 [tozasertib]
Procedure, shortened: as §1

defactinib = compound: CNC(=O)c1ccc(Nc2ncc(C(F)(F)F)c(NCc3nccnc3N(C)S(C)(=O)=O)n2)cc1 [defactinib]
Procedure, shortened: as §1

Chain of UniProt P04150 (P04150 whole entry, looked up): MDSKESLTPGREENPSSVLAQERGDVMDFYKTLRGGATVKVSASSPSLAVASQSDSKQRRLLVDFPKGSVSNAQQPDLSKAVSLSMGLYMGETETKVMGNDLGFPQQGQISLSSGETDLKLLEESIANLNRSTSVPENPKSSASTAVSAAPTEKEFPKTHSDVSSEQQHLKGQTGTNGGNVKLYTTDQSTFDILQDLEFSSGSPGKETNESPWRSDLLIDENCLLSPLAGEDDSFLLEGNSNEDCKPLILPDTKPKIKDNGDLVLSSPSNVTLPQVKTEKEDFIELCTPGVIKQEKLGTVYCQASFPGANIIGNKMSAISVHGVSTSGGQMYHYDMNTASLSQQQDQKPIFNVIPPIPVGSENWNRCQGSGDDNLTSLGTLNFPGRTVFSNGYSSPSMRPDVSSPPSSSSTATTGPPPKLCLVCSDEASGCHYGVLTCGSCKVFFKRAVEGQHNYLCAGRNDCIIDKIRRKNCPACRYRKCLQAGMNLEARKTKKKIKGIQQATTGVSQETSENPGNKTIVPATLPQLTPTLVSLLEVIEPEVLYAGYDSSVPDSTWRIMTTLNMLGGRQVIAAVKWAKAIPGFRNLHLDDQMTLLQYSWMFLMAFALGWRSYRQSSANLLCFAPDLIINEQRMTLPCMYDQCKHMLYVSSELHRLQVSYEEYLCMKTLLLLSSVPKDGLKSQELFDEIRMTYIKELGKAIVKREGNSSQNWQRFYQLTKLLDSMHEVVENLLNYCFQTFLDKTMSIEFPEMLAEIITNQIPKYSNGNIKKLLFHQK
Chain of UniProt Q9BZ23 (Q9BZ23 whole entry, looked up): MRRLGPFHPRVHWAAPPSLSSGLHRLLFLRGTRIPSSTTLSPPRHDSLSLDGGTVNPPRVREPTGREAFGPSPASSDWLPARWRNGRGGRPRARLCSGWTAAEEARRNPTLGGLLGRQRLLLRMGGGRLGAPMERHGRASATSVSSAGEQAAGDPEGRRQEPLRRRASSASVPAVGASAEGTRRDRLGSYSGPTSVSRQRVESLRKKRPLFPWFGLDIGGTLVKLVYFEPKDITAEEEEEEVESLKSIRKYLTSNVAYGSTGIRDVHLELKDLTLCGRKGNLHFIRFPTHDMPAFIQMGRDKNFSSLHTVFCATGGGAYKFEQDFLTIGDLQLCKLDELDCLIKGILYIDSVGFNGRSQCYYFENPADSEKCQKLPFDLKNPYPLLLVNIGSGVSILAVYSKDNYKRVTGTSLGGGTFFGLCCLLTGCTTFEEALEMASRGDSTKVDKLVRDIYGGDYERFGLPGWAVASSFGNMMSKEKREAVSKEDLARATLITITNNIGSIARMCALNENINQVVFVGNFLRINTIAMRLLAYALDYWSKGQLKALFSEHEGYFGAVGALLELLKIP
Chain of UniProt O94916 (O94916 whole entry, looked up): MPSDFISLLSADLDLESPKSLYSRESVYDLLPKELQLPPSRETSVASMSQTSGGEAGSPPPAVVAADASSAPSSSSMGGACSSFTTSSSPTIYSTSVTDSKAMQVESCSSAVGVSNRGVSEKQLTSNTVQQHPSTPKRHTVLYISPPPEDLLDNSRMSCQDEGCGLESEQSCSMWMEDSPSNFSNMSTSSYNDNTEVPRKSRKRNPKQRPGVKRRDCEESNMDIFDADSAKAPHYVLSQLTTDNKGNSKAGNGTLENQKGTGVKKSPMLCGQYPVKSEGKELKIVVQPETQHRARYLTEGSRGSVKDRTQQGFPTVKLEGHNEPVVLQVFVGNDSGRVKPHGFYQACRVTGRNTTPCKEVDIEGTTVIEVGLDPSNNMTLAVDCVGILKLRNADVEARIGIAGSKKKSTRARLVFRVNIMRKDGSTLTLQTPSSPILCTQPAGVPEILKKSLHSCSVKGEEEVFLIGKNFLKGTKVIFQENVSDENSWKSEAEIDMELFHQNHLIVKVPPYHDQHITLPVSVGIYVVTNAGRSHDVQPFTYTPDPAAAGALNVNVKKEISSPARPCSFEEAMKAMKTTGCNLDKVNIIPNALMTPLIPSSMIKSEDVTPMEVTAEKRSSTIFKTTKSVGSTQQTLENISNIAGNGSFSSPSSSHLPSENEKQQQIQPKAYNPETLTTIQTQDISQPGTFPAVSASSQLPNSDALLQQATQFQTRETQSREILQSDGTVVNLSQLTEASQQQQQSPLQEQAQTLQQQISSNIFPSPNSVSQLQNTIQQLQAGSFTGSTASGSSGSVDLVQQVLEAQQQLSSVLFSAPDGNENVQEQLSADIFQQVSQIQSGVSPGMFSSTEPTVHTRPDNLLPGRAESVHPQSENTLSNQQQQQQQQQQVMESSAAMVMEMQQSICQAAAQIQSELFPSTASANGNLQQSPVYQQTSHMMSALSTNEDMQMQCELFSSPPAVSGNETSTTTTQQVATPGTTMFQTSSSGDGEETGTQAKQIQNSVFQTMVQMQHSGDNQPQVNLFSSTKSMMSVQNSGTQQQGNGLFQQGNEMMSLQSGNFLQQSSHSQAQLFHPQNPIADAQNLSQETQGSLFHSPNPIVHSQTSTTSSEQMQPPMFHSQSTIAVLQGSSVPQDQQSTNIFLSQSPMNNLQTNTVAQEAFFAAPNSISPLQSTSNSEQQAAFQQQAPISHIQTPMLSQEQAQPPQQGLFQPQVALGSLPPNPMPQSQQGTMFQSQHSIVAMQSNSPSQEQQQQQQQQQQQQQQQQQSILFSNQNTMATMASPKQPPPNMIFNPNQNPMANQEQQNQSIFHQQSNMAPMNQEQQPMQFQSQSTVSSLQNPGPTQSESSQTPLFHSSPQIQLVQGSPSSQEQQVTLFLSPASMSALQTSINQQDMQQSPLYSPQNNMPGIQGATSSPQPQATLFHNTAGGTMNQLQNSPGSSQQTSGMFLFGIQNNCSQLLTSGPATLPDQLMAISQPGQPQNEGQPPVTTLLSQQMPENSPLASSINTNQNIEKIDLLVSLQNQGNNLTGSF
Chain of UniProt Q9BXW6 (Q9BXW6 whole entry, looked up): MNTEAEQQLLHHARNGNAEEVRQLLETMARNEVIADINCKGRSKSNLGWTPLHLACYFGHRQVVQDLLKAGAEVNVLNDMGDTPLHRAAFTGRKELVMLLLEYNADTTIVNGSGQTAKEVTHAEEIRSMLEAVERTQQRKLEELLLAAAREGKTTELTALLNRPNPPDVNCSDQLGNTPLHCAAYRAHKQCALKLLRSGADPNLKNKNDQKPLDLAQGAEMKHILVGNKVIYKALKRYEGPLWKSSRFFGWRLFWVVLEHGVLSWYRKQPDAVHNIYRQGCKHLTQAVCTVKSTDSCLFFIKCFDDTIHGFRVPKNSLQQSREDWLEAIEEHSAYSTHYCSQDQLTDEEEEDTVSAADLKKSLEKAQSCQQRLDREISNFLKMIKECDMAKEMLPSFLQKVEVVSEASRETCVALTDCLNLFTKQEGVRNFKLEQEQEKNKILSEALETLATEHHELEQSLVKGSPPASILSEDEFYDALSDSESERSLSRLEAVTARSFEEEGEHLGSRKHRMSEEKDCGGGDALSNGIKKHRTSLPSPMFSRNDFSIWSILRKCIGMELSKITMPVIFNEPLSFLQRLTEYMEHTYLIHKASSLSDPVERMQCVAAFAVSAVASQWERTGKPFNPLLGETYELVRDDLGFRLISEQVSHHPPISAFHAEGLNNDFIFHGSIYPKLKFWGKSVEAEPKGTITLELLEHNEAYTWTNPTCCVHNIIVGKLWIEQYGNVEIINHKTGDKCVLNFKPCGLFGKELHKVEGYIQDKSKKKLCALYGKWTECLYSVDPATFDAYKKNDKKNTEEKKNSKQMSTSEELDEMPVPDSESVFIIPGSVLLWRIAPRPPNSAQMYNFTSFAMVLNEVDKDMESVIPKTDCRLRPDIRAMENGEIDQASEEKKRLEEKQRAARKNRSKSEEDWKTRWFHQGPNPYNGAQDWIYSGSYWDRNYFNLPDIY
Chain of UniProt Q8TEW8 (Q8TEW8 whole entry, looked up): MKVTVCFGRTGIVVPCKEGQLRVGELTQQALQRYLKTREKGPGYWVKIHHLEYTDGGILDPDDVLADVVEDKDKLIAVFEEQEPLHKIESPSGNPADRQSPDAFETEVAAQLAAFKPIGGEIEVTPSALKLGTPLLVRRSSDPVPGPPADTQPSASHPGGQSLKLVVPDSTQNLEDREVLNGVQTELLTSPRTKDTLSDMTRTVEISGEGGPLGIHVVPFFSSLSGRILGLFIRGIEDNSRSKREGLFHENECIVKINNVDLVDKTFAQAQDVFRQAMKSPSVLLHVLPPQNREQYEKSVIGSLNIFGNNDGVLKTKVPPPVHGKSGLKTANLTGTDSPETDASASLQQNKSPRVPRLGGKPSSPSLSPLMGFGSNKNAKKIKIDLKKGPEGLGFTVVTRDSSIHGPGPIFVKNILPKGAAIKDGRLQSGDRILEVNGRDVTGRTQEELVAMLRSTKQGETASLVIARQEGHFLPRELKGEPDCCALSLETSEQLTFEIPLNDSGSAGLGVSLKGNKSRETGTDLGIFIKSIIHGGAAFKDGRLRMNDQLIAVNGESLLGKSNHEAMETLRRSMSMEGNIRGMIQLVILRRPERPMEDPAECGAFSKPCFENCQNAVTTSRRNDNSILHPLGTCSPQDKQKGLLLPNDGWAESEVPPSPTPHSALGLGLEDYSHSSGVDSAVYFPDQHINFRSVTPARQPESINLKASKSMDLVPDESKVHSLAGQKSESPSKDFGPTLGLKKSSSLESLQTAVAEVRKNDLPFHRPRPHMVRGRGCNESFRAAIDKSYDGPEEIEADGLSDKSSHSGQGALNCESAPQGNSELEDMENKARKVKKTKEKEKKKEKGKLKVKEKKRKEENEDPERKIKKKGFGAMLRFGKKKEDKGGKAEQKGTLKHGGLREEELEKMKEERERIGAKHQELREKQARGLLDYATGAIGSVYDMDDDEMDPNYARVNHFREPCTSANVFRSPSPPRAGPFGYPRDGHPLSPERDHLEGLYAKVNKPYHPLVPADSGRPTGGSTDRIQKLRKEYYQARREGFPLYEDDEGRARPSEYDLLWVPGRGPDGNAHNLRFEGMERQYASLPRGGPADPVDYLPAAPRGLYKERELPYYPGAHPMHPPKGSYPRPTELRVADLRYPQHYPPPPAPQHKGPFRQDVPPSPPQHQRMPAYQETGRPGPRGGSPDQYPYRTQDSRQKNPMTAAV

| Target | log2 fold change (alvocidib) | log2 fold change (Tubastatin A) | log2 fold change [1] | log2 fold change [2] | log2 fold change (alisertib) | log2 fold change [3] | log2 fold change (gefitinib) | log2 fold change (lapatinib) | log2 fold change (pictilisib) | log2 fold change (crizotinib) | log2 fold change [4] | log2 fold change (duvelisib) | log2 fold change (gandotinib) | log2 fold change (doramapimod) | log2 fold change (bafetinib) | log2 fold change [5] | log2 fold change (encorafenib) | log2 fold change [6] | log2 fold change (tozasertib) | log2 fold change (defactinib) |
| --- | --- | --- | --- | --- | --- | --- | --- | --- | --- | --- | --- | --- | --- | --- | --- | --- | --- | --- | --- | --- |
| NR2F2 (UniProt P24468) | -0.053 | -0.154 | 0.056 | -0.047 | 0.072 | 0.012 | -0.077 | 0.06 | 0.072 | -0.022 | -0.163 | -0.046 | -0.153 | -0.005 | 0.037 | -0.023 | – | – | – | – |
| ORC1 (UniProt Q13415) | – | – | – | – | – | – | – | – | – | – | – | – | – | – | – | – | 0.018 | -0.188 | 0.023 | – |
| PANK2 (UniProt Q9BZ23) | 0.057 | 0.108 | – | 0 | 0.35 (active) | -0.046 | -0.233 | 0.079 | 0.143 | -0.073 | -0.023 | -0.126 | 0.077 | -0.008 | -0.029 | 0.095 | -0.01 | 0.014 | 0.008 | 0.023 |
| NOCT (UniProt Q9UK39) | – | 0.012 | 0.159 | 0.042 | 0.009 | -0.144 | -0.088 | -0.025 | – | 0.024 | – | 0.039 | – | 0.063 | – | – | 0.046 | -0.01 | 0.111 | – |
| MUC5AC (UniProt P98088) | – | -0.03 | – | – | -0.233 | – | 0.013 | – | – | – | – | – | – | – | – | – | – | – | – | – |
| NUB1 isoform 2 (UniProt Q9Y5A7) | – | – | – | – | – | – | – | – | – | 0.015 | – | – | – | 0.063 | – | – | – | – | – | – |
| NPLOC4 (UniProt I3L3I1) | – | – | – | 0.799 | – | – | – | – | 0.145 | -0.53 | – | 0.038 | – | -0.002 | -0.214 | – | 0.014 | -0.143 | -0.216 | – |
| NFAT5 isoform 4 (UniProt O94916) | – | – | – | – | – | – | – | – | -0.138 | -0.028 | – | – | – | -0.158 | -0.053 | – | – | – | – | – |
| MYLK (UniProt Q15746) | 0.097 | – | – | – | -0.001 | -0.109 | 0.071 | -0.006 | 0.015 | 0.082 | -0.181 | – | 0.033 | 0.611 (active) | 0.712 (active) | -0.047 | 0.154 | -0.008 | 0.114 | 0.128 |
| NSA2 (UniProt O95478) | -0.291 | -0.181 | -0.017 | 0.066 | -0.14 | -0.012 | 0.056 | 0.014 | -0.088 | – | -0.036 | -0.055 | 0.159 | – | 0.064 | 0.221 | -0.184 | -0.086 | -0.086 | 0.058 |
| NDUFAF5 (UniProt Q5TEU4) | -0.004 | 0.12 | -0.068 | 0.175 | – | -0.033 | – | 0.002 | -0.02 | -0.044 | -0.212 | -0.286 (active) | 0.026 | 0.129 | -0.019 | -0.061 | 0.18 | -0.065 | 0.068 | -0.047 |
| OSBPL1A (UniProt Q9BXW6) | -0.035 | – | 0.091 | 0.099 | -0.071 | 0.048 | 0.135 | -0.035 | -0.051 | -0.014 | -0.079 | 0.072 | 0.069 | 0.019 | -0.077 | 0.102 | – | – | – | – |
| NUMB isoform 2 (UniProt P49757) | – | -0.112 | – | 0.158 | 0.092 | – | -0.277 | – | – | – | – | 0.023 | – | – | – | – | – | – | – | – |
| ORC3 (UniProt Q9UBD5) | 0.16 | – | – | – | -0.035 | 0 | 0.105 | 0.213 | – | – | 0.129 | – | -0.311 | – | – | 0.082 | – | – | – | – |
| MYBL2 (UniProt P10244) | 0 | -0.15 | 0.045 | -0.016 | – | – | – | – | – | -0.018 | 0.181 | -0.011 | -0.286 | 0.017 | – | -0.184 | 0.088 | -0.023 | 0.001 | 0.113 |
| NSUN7 (UniProt Q8NE18) | -0.191 | 0.176 | -0.001 | – | – | -0.006 | – | -0.094 | -0.001 | -0.374 | -0.039 | – | 0.022 | 0.045 | 0.285 | 0.125 | 0.21 | -0.026 | 0.152 | -0.035 |
| PARD3B (UniProt Q8TEW8) | -0.125 | – | 0.005 | 0.093 | – | – | – | – | – | – | -0.197 | 0.024 | 0.074 | – | – | 0.042 | – | – | – | – |
| MYH6 (UniProt P13533) | – | 0.142 | -0.06 | – | – | 0.206 | – | -0.111 | -1.52 (active) | -0.097 | – | – | – | -0.245 | -0.132 | – | -0.048 | 0.082 | 0.009 | – |
| NR3C1 isoform 3 (UniProt P04150) | -0.004 | -0.088 | 0.048 | -0.093 | 0.045 | -0.001 | 0.013 | – | -0.26 | 0.012 | 0.057 | 0.046 | -0.091 | -0.005 | -0.027 | 0.073 | 0.05 | 0.029 | 0.012 | 0.021 |
| NRIP1 (UniProt P48552) | -0.145 | 0.001 | -0.096 | 0.291 | -0.21 | 0.04 | -0.011 | -0.052 | -0.007 | -0.155 | -0.396 | -0.014 | 0.407 | 0.048 | -0.07 | 0.26 | – | – | – | – |
| PAGE4 (UniProt O60829) | 0.086 | 0.027 | -0.072 | -0.038 | – | 0.057 | – | -0.012 | -0.05 | -0.028 | 0.344 (active) | 0.091 | -0.102 | 0.11 | -0.004 | -0.134 | -0.005 | -0.086 | -0.023 | – |
| NAA16 (UniProt Q6N069) | – | -0.097 | – | -0.05 | 0.11 | -0.03 | 0.142 | 0.048 | -0.108 | – | – | 0.029 | – | – | 0.022 | – | 0.062 | 0.169 | -0.016 | 0.086 |
| PAPOLG (UniProt Q9BWT3) | -0.008 | 0.16 | 0.003 | 0.085 | -0.035 | – | 0.062 | – | – | -0.139 | -0.026 | 0.02 | -0.002 | 0.017 | – | 0.067 | 0.063 | 0.098 | -0.027 | -0.025 |
| MTHFD1 (UniProt V9GZ32) | – | – | – | – | 0.108 | 0 | -0.073 | -0.067 | – | – | – | – | – | – | – | – | – | – | – | – |
